Reference: PubChem BioAssay

Each compound was assayed against Alpha-bungarotoxin (Bungarus multicinctus) (UniProt P60615) (assay: compounds binding labelled alpha-BTX control protein – biochemical, small-molecule microarray, Alexa647 label, 635/667 nm fluorescence, artefact control for SMM control protein annotation, profiling panel (AID 1117)). Conditions: alpha-BTX-A647 binding fluorescence, higher = more signal.
Alpha-bungarotoxin (Bungarus multicinctus), sequence (P60615 whole entry, looked up): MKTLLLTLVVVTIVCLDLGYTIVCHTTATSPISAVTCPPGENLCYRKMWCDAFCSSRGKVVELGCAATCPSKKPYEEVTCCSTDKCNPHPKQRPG
`O=C1[C@H]2C=C(Br)[C@H](C[C@@H]2c2ccccc2)[C@@]12CO2` gave a composite z-score of 0.0148. In the case of `COc1ccc(C#Cc2ccc3c(c2)[C@]2(C(=O)N3)[C@H](c3ccccc3OCCO)N3[C@H](c4ccccc4)[C@H](c4ccccc4)OC(=O)[C@H]3[C@@H]2C(=O)O)cc1`, the composite z-score is reported as 1.67. `O=C1O[C@H](c2ccccc2)[C@H](c2ccccc2)N2[C@H]1[C@@H](C(=O)N1CCN(c3ncccn3)CC1)[C@]1(C(=O)Nc3ccc(C#CC4=CCCCC4)cc31)[C@H]2c1ccc(O)cc1` showed a composite z-score of 1.44. With `C=CC[C@@]1(C(N)=O)N=C(c2ccc(OCCCO)cc2)O[C@@H]1c1ccccc1CN=[N+]=[N-]` the composite z-score was 0.834. With `COC(=O)[C@@]1(Cc2ccccc2)[C@H]2c3cc(C(=O)N4CCCC4)n(Cc4nc5ccccc5[nH]4)c3C[C@H]2CN1C(=O)c1ccccc1` the composite z-score was 0.442. Compound `O=C1O[C@H](c2ccccc2)[C@H](c2ccccc2)N2[C@H]1[C@@H](C(=O)O)[C@]1(C(=O)Nc3ccc(C#CC4=CCCCC4)cc31)[C@H]2c1ccccc1OCCO` has a composite z-score of 2.23. `COCCOC(=O)N1C(=O)[C@@]2(c3cc(C#Cc4ccc(OC)cc4)ccc31)[C@H](c1ccccc1OCCO)N1[C@H](c3ccccc3)[C@H](c3ccccc3)OC(=O)[C@H]1[C@@H]2C(=O)N1CCN(c2ncccn2)CC1` was tested, and the composite z-score was 0.876. Work on `C=C/C=C/[C@H]1C(=C)CN([C@@H](Cc2ccccc2)C(=O)OC)[C@@H]1[C@H](O)Cc1ccccc1` yielded a composite z-score of -0.217. `C=CCOC(=O)[C@H]1[C@@H]2C(=O)O[C@@H](c3ccccc3)[C@@H](c3ccccc3)N2[C@@H](c2ccc(OCCOC(=O)[C@@H]3C[C@@H]4C(=O)N[C@@H](CCCC[N+](C)(C)C)C(=O)N4[C@@H]3c3ccc(O)cc3)cc2)[C@]12C(=O)Nc1ccccc12` showed a composite z-score of 0.428. `C[C@@H]1ON(c2cccc(C(=O)OC(C)(C)C)c2)[C@H](c2ccc(Br)cc2)[C@H]1C(=O)N1C(=O)OC[C@H]1Cc1ccccc1` showed a composite z-score of 0.518. In the case of `O=C1C2C=CC(C(O)c3ccc(F)cc3)N(Nc3ccccc3F)C2C(=O)N1c1ccccc1` (stereo not given), the composite z-score is reported as 0.394. In the case of `COc1ccc(CCN2C(=O)[C@@]3(Cc4ccccc42)c2ccccc2C(=O)N(Cc2ccccc2C(F)(F)F)[C@H]3c2ccc(CO)cc2)cc1`, the composite z-score is reported as 0.88. `COC(=O)[C@@]1(Cc2ccc(OC)cc2)[C@H]2c3cc(C(=O)N4CCCC4)n(Cc4ccsc4Br)c3C[C@H]2CN1C(=O)c1ccccc1` was tested, and the composite z-score was 0.218. For `O=C1NC(=O)C2C1C=CC(C(O)Cc1ccccc1)N2Nc1ccc(Cl)cc1Cl` (stereo not given), the composite z-score was 1.57. With `COC(=O)[C@@]1(Cc2ccccc2)[C@H]2c3cc(C(=O)N4CCCC4)n(CC4CC4)c3C[C@H]2CN1C(=O)c1ccccc1` the composite z-score was 0.615. `COC(=O)[C@@]1(Cc2ccc(F)cc2)[C@H]2c3cc(C(=O)N4CCCC4)n(Cc4ccc(C)o4)c3C[C@H]2CN1C(=O)c1ccccc1` was tested, and the composite z-score was 0.948. `COc1cc2c(cc1OC)CN(C(=O)[C@H]1[C@@H]3C(=O)O[C@@H](c4ccccc4)[C@@H](c4ccccc4)N3[C@@H](c3ccc(O)cc3)[C@]13C(=O)Nc1ccc(C#CC4=CCCCC4)cc13)CC2` gave a composite z-score of 1.67. `[N-]=[N+]=Nc1ccccc1[C@H]1OC(c2ccc(OCCCO)cc2)=N[C@@]1(Cc1ccccc1)C(=O)O` showed a composite z-score of 2.07. With `CC(C)N1C(=O)[C@@]2(Cc3ccccc31)c1ccccc1C(=O)N(C1CCCCC1)[C@H]2c1ccc(CO)cc1` the composite z-score was 0.284. `CCOC(=O)[C@H]1C/C=C/C[C@H](C(=O)OCC)C(=O)O[C@H]2[C@@H](OC)O[C@H](CO)[C@@H](OC(=O)Nc3ccc(C#N)cc3)[C@@H]2OC1=O` showed a composite z-score of -0.253. `CCCC=C(CCC)[C@@H](NS(=O)(=O)c1cccs1)c1ccc(C(=O)OC)cc1` showed a composite z-score of 1.24. Compound `COC(=O)[C@@]1(Cc2ccc(F)cc2)[C@H]2c3cc(C(=O)N(C)C)n(Cc4nc5ccccc5[nH]4)c3C[C@H]2CN1C(=O)c1ccccc1` has a composite z-score of 0.324. With `CC(C)(C)OC(=O)CC[C@@]1(C(=O)NCC(O)CO)N=C(c2ccc(OCCCO)cc2)O[C@@H]1c1ccccc1N=[N+]=[N-]` (stereo not given in full) the composite z-score was 1.6. `CCOc1cc(C(O)C2C=CC3C(=O)N(c4ccccc4)C(=O)C3N2Nc2ccccc2)ccc1O` (stereo not given) was tested, and the composite z-score was 0.147. For `CN1C(=O)C2C=CC(C(O)Cc3ccccc3)N(Nc3ccccc3)C2C1=O` (stereo not given), the composite z-score was 0.428. In the case of `COC(=O)C(CC#Cc1ccc2c(c1)[C@]1(C(=O)N2)[C@H](c2ccc(O)cc2)N2[C@H](c3ccccc3)[C@H](c3ccccc3)OC(=O)[C@H]2[C@@H]1C(=O)Nc1nc2ccccc2s1)C(=O)OC`, the composite z-score is reported as 1.62. `COc1ccc(C(=O)Nc2ccc(CN3C(=O)[C@@]4(O[C@@H](CCO)[C@H]([Si](C)(C)c5ccc(OC)cc5)[C@H]4C)c4ccccc43)cc2)cc1` was tested, and the composite z-score was 0.643. `COCCOC(=O)N1C(=O)[C@@]2(c3cc(C#Cc4ccc(OC)cc4)ccc31)[C@H](C(=O)N1CCCCCCC1)[C@H]1C(=O)O[C@H](c3ccccc3)[C@H](c3ccccc3)N1[C@@H]2c1ccc(OCCO)cc1` was tested, and the composite z-score was 1.14. `O=C1O[C@H](c2ccccc2)[C@H](c2ccccc2)N2[C@H]1[C@@H](C(=O)O)[C@]1(C(=O)Nc3ccc(C#CCCO)cc31)[C@H]2c1ccc(O)cc1` was tested, and the composite z-score was 0.0639. `CC(C)(C)C(=O)N[C@@H](c1ccc(Cl)cc1)[C@]1(C)C[C@H]1C1CCCCC1` was tested, and the composite z-score was 2.02. In the case of `O=C(NCc1ccccc1)[C@@]1(Cc2ccccc2)N=C(c2ccc(OCCCO)cc2)O[C@H]1c1ccccc1`, the composite z-score is reported as 1.1. In the case of `CC(C)(C)OC(=O)CC[C@@]12N=C(c3ccc(OCCCO)cc3)O[C@@H]1c1ccccc1N(CCS(=O)(=O)c1ccccc1)C2=O`, the composite z-score is reported as 1.35. `[N-]=[N+]=NCc1ccccc1[C@@H]1OC(c2ccc(OCCCO)cc2)=N[C@]1(Cc1ccccc1N=[N+]=[N-])C(=O)N1CCOCC1` was tested, and the composite z-score was 1.82. In the case of `COCCOC(=O)N1C(=O)[C@@]2(c3cc(C#CC4(O)CCCCCC4)ccc31)[C@H](c1ccc(O)cc1)N1[C@H](c3ccccc3)[C@H](c3ccccc3)OC(=O)[C@H]1[C@@H]2C(=O)Nc1nc2ccccc2s1`, the composite z-score is reported as 2.21. With `COCCOC(=O)N1C(=O)[C@@]2(c3cc(C#CC4=CCCCC4)ccc31)[C@H](C(=O)N1CCc3cc(OC)c(OC)cc3C1)[C@H]1C(=O)O[C@H](c3ccccc3)[C@H](c3ccccc3)N1[C@@H]2c1ccc(OCCO)cc1` the composite z-score was 1.07.
